Drawing on PubChem BioAssay, this text covers composite z-score, composite Z-score and z-score for five compounds.

Structures are written as SMILES. Activity calls are given as the source filed them.

For one test, the target named is Albumin (Bos taurus) (UniProt P02769). The test can be described thus: bovine serum albumin binders on microarray, profiling panel, artefact control for SMM control protein annotation, biochemical, small-molecule microarray, Alexa647 label, 635/667 nm fluorescence (AID 1118).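 Note: score merges 667 nm emission intensity and signal-to-noise per printed compound spot.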 The conditions noted are these: BSA-A647 binding, fluorescence 635 nm, higher = more signal.
Sequence of Albumin (Bos taurus) (P02769 whole entry, looked up): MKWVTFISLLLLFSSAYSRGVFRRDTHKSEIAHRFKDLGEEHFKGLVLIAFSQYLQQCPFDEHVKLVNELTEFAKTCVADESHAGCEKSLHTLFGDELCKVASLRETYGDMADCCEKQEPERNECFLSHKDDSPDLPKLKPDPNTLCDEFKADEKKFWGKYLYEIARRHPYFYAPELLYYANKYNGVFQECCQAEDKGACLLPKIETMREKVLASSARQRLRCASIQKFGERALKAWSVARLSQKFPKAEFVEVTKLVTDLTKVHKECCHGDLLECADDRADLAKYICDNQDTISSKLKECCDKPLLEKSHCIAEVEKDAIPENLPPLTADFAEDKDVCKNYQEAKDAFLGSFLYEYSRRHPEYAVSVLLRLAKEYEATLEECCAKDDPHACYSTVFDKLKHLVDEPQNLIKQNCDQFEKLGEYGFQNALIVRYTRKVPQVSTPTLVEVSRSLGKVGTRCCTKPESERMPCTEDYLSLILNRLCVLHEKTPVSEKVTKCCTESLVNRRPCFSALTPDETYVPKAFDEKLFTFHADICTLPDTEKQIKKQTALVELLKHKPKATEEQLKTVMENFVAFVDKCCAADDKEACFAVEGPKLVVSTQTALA

The nature of test [1]: small-molecule microarray binders of probe aXIP, primary screen, biochemical, NeuroSMM set, 635/667 nm fluorescence (AID 1119).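 Note: probe is the protein aXip251-270 applied at 1 µg/mL to compound-printed slides; binding of probe to printed compounds measured as 667 nm fluorescence plus signal to noise.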 The conditions noted are these: higher = more signal, called active from +8 up or from −8 down.
Test [2] in a line: small-molecule binders of probe aNOTCH3, primary screen, biochemical, small-molecule microarray, 635/667 nm fluorescence (AID 1120).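 Note: probe is a biotin-tagged antibody raised against NOTCH3 rather than NOTCH3 protein; score merges spot fluorescence near 667 nm with spot signal to noise.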 Conditions: higher = more signal.
Test [3] is described as follows: small-molecule binders of probe aNOTCH2, primary screen, biochemical, small-molecule microarray, 635/667 nm fluorescence (AID 1121).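 Note: score merges feature fluorescence read at 667 nm with its signal to noise.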 Conditions: higher = more signal.
The target of test [4] is Carbonic anhydrase 2 (Homo sapiens) (UniProt P00918). The test can be described thus: CAII small-molecule binders, profiling panel, biochemical, small-molecule microarray, Alexa647-labelled CAII (AID 1122). The conditions noted are these: CAII-A647 binding fluorescence, higher = more signal.
The nature of test [5]: COS7 lysate on small-molecule microarray, probe aHis, 635 nm (AID 1123).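 Note: z-score combines 667nm fluorescence intensity with signal-to-noise per printed compound spot.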 Conditions: COS7 cell lysate, fluorescence, higher = more signal.
A short description of test [6]: compound binding in COS7 lysate, probe aLAP1, primary screen, cell lysate, small-molecule microarray (AID 1124).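 Note: lysate comes from COS7 cells expressing LAP1 and is applied at 0.3 µg/mL; score merges spot fluorescence near 667 nm with signal-to-noise over triplicate slides.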 Conditions: probe aLAP1, fluorescence, higher = more signal.
Another test has as its system Sam68 (KHDRBS1). The test can be described thus: Sam68 small-molecule binders, primary screen, biochemical, small-molecule microarray, 635 nm fluorescence (AID 1125).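 Note: score merges 667 nm channel intensity with signal to noise over triplicate slides.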 The conditions noted are these: small-molecule microarray binding, higher = more signal.
Test [7] has as its system Chordin-like protein 2 (CHRDL2). Nature of the test: CHRDL2 small-molecule binders, primary screen, biochemical, small-molecule microarray, 635 nm fluorescence (AID 1126).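 Note: printed compound slides probed with Chrdl2 protein at 4 µg/mL for 1 h at 4 C; score merges 667 nm emission intensity with signal to noise over three replicate slides.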 The conditions noted are these: small-molecule microarray binding, fluorescence 635 nm; higher = more signal.
The target in test [8] is Concanavalin-A (Canavalia ensiformis) (UniProt P02866). The test can be described thus: ConA small-molecule binders, primary screen, artefact control for SMM control protein annotation, biochemical, small-molecule microarray, Alexa647 label, 635 nm (AID 1127).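 Note: z combines 667 nm emission intensity with signal-to-noise across three replicate slides.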 Conditions: ConA-A647 binding fluorescence, higher = more signal.
Sequence of Concanavalin-A (Canavalia ensiformis) (P02866 whole entry, looked up): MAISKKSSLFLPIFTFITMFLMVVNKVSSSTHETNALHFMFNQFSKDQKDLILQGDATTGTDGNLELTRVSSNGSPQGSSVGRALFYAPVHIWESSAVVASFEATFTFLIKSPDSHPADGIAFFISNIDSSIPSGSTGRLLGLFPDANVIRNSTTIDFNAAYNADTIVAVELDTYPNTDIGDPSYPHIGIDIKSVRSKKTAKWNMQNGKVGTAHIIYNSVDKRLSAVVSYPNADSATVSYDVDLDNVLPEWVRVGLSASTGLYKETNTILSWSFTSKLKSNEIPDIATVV
Test [9] is described as follows: anti-His antibody binders, primary screen, artefact control for SMM control protein annotation, biochemical, small-molecule microarray, 635 nm fluorescence (AID 1128).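 Note: score merges feature fluorescence with signal-to-noise for each printed compound spot.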 Conditions: anti-His Alexa647 antibody binding, higher = more signal.
For test [10], the system named is Human papillomavirus type 1a E7 protein (residues 1-88). Nature of the test: HPV1a E7 small-molecule binders, primary screen, biochemical, small-molecule microarray, residues 1-88, 635 nm (AID 1129). Conditions: small-molecule microarray binding, fluorescence 635 nm; higher = more signal.
Test [11] deals with Focal adhesion kinase 1 (Homo sapiens) (UniProt Q05397). The test can be described thus: small-molecule microarray binders of FAK, primary screen, biochemical, 635/667 nm fluorescence, BSA, DTT (AID 1130).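 Note: composite of spot emission at 667 nm and signal to noise over triplicate slides.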 The conditions noted are these: PTK2 binding, 635 nm fluorescence, higher = more signal.
Sequence of Focal adhesion kinase 1 (Homo sapiens) (Q05397 whole entry, looked up): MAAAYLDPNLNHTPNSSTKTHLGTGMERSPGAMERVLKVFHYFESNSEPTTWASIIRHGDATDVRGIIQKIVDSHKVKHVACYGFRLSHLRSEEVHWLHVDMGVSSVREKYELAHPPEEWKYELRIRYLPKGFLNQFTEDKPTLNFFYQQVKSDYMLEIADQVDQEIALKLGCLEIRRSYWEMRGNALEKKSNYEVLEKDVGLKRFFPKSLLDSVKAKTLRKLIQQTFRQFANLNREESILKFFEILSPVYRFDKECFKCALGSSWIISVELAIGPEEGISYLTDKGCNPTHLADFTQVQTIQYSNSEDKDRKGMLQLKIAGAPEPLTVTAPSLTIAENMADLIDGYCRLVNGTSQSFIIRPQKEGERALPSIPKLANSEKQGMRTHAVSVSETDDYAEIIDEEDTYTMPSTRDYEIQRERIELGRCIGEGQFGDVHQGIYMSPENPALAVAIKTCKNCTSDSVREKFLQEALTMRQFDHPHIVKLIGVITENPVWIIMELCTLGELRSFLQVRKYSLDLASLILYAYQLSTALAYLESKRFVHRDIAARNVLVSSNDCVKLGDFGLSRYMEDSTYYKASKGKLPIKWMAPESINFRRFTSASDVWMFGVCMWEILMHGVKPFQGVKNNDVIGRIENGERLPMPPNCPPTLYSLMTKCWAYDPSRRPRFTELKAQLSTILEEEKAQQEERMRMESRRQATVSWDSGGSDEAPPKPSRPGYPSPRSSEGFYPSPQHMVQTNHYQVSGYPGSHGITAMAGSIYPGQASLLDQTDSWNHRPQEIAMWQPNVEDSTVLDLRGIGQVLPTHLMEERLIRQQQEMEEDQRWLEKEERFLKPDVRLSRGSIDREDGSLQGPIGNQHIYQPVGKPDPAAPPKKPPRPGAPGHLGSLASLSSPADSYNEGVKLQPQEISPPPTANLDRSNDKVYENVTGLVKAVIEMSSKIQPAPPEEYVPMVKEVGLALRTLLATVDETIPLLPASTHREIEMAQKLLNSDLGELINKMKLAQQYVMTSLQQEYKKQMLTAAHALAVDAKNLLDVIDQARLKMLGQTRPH
For test [12], the system named is Fibrinogen (Alexa647-labelled). Nature of the test: fibrinogen binders on compound microarrays, profiling panel, artefact control for SMM control-protein annotation, biochemical, small-molecule microarray, 635/667 nm fluorescence (AID 1131).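 Note: z-score merges 667 nm fluorescence with per-spot signal-to-noise over triplicate slides.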 The conditions noted are these: fibrinogen-A647 binding fluorescence, higher = more signal.
Test [13] deals with Follistatin (Homo sapiens) (UniProt P19883). The test can be described thus: follistatin binders on small-molecule microarrays, primary screen, biochemical, small-molecule microarray, 635/667 nm fluorescence (AID 1132). The conditions noted are these: FST binding, 635 nm fluorescence, higher = more signal.
Sequence of Follistatin (Homo sapiens) (P19883 whole entry, looked up): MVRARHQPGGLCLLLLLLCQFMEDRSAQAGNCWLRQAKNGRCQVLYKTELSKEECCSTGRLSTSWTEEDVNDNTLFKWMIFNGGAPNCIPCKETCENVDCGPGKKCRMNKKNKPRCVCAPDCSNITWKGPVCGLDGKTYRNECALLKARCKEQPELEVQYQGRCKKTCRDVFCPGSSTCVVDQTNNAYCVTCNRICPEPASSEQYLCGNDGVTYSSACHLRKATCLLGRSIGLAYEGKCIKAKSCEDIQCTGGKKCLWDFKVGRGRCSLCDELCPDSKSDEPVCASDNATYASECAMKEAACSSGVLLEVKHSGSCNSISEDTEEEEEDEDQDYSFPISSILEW
Test [14] deals with Fibroblast growth factor 2 (Homo sapiens) (UniProt P09038). Nature of the test: FGF2 binders on small-molecule microarrays, primary screen, biochemical, small-molecule microarray, 635/667 nm fluorescence (AID 1133). Conditions: small-molecule microarray binding, FGF2, fluorescence 635/667; higher = more signal.
Sequence of Fibroblast growth factor 2 (Homo sapiens) (P09038 whole entry, looked up): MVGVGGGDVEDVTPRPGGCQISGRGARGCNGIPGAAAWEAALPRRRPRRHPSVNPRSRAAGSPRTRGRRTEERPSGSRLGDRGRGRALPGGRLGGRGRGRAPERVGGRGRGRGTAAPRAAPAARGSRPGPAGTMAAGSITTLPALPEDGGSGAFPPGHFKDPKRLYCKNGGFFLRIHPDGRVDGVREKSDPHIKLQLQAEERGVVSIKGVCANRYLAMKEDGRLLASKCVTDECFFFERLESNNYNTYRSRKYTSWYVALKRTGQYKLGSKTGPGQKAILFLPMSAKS
Test [15] in a line: mitochondrial membrane potential change in A549 cells, profiling panel, cell-based, JC-1 fluorescence, basal, 24 h, 100 nL (AID 1138).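 Note: A549 lung adenocarcinoma cells under basal conditions with no added stimulus; test concentration not given here.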 Conditions: higher = more signal.
A further test has as its system Lefty1. The test can be described thus: Lefty1 binders on small-molecule microarrays, primary screen, biochemical, small-molecule microarray, 635/667 nm fluorescence (AID 1139). Conditions: small-molecule microarray binding, fluorescence 635/667; higher = more signal.
Test [16] deals with wheat germ agglutinin (Triticum aestivum), Alexa647-labelled. Nature of the test: wheat germ agglutinin binders on compound microarrays, profiling panel, artefact control for SMM control-protein annotation, biochemical, small-molecule microarray, 635/667 nm fluorescence (AID 1140).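 Note: score merges 667 nm feature emission with signal to noise over triplicate slides.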 The conditions noted are these: WGA-A647 binding, 635 nm fluorescence, higher = more signal.
The target of test [17] is Luciferin 4-monooxygenase (Photinus pyralis) (UniProt P08659). The test can be described thus: firefly luciferase enzyme inhibitors, primary screen, biochemical, luminescence, purified enzyme, 2006 set (AID 1141).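 Note: cell-free assay with purified firefly luciferase at 100 ng per well in PBS; test concentration not given here.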 The conditions noted are these: SteadyGlo luminescence, 30 min, higher = more signal, called active from +8 up or from −8 down.
Sequence of Luciferin 4-monooxygenase (Photinus pyralis) (P08659 whole entry, looked up): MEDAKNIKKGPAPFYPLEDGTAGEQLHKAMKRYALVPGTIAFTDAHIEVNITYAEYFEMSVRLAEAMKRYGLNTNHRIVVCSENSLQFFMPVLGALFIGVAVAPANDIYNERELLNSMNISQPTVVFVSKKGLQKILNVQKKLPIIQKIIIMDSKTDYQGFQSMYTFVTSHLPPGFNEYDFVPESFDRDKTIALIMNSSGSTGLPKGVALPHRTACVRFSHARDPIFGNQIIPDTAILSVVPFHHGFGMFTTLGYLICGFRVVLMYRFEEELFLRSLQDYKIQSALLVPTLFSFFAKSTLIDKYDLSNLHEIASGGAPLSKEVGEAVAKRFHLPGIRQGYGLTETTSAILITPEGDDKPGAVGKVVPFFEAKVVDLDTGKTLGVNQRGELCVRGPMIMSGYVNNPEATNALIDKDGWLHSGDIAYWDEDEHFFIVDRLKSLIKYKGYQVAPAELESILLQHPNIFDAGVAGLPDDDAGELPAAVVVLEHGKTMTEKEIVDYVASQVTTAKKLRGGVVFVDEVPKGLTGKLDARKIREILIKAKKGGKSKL

With `COc1cc2c(cc1O)C(C1CC1)N(C)CC2` (stereo not given), the composite z-score with Albumin (Bos taurus) is 0.789; in test [2], -0.257; in test [3], -0.19; in [4], 0.902; in [5], -0.374; in test [6] it was -0.308. Moreover, the composite z-score is -0.758 in the test on Sam68 (KHDRBS1); -0.778 in test [7]; -1.91 in test [8]; -1.19 in [9]; -2.06 in test [10]; -0.532 in [11]. Moreover, the composite z-score is -1.18 in [12]; -1.09 in [13]; -0.716 in test [14]; -1.59 in the test with Lefty1; -0.413 in test [16]. The composite Z-score in test [1] was -0.519 (inactive). Also, the z-score in test [15] was 1.32; in test [17] it was -0.872 (inactive).

In the case of `COc1cc2c(cc1O)C(c1ccc(CN3CCCC3)cc1)N(Cc1cc3c(cc1Br)OCO3)CC2` (stereo not given), the composite z-score was 0.905 in the test with Albumin (Bos taurus); -0.0089 in test [2]; -0.102 in test [3]; 0.891 in test [4]; 0.796 in [5]; 0.119 in [6]. Also, the composite z-score was -0.521 in the test with Sam68 (KHDRBS1); -0.0867 in test [7]; 0.655 in test [8]; -0.381 in [9]; -0.367 in test [10]; 0.171 in test [11]. Also, the composite z-score in [12] was 0.516; in test [13] it was 0.0395; in test [14], -0.73; with Lefty1 it was -0.268; in test [16], 0.688. In addition, the composite Z-score in test [1] was 0.0698 (inactive). Further, the z-score is 1.11 in test [15] and -1.37 (inactive) in test [17].

For the compound `[N-]=[N+]=Nc1ccccc1C[C@@]1(C(=O)NCCN2CCOCC2)N=C(c2ccc(OCCCO)cc2)O[C@@H]1c1ccccc1N=[N+]=[N-]`, the composite z-score with Albumin (Bos taurus) was 0.832; in test [2], 0.351; in test [3], -0.0211; in test [4], 0.556; in test [5] it was 2.51; in test [6], 0.865. Besides, the composite z-score in the test with Sam68 (KHDRBS1) is 1.3; in test [7] it was -0.198; in [8] it was 1.04; in test [9] it was 2.81; in [10], 1.24; in test [11], 0.587. The composite z-score turned out to be 0.989 in [12]; 1.2 in test [13]; 0.752 in [14]; 0.383 in the test on Lefty1; 0.898 in test [16]. The composite Z-score in test [1] was -0.0662 (inactive). For the same compound, the results for the z-score in test [15] and in [17] were -0.381 and -1.71 (inactive), respectively.

With `COc1cc(NN2C(C(O)c3ccc(N(C)C)cc3)C=CC3C(=O)N(c4ccccc4)C(=O)C32)cc(OC)c1OC` (stereo not given), the composite z-score was 0.353 with Albumin (Bos taurus); 0.448 in test [2]; 0.0606 in [3]; 0.192 in [4]; 0.68 in test [5]; -0.196 in test [6]. Besides, the composite z-score was 0.913 in the test on Sam68 (KHDRBS1); -0.148 in test [7]; 0.0693 in [8]; 0.555 in test [9]; 1.03 in test [10]; 0.0507 in test [11]. The composite z-score is 0.945 in test [12]; 1.22 in test [13]; -0.223 in test [14]; 0.0646 in the test on Lefty1; 0.885 in test [16]. Also, in test [1], the composite Z-score was 0.785 (inactive). Besides, the z-score is 0.0531 in test [15] and 0.11 (inactive) in test [17].

On to `CCCNC(=O)[C@@H]1c2ccccc2C(=O)N(Cc2ccc(OC(F)(F)F)cc2)[C@H]1c1ccc(CO)cc1`, for which the composite z-score with Albumin (Bos taurus) is 0.27; in test [2] it was -0.0288; in test [3], -0.0326; in test [4], 0.158; in [5], 0.677; in [6], -0.374. For the same compound, the composite z-score with Sam68 (KHDRBS1) is 0.416; in [7], 0.102; in test [8], 0.0505; in test [9], 0.0772; in [10], 0.907; in test [11], -0.0662. Besides, the composite z-score in [12] was 0.368; in test [13] it was 0.887; in [14], 0.908; in the test with Lefty1, -0.0534; in [16], 0.0988. Moreover, in test [1], the composite Z-score was -0.123 (inactive). Further, the z-score was 1.93 in test [15] and 0.283 (inactive) in test [17].
